Screens from PubChem.
p53null 32C kill = p53 null cell cytotoxicity, permissive temperature; H1299-neo p53 null cells, ATP luminescence, 24 h, 32C; Potency, µM (titrated, usually from 46.1 µM), for the others: at the top dose activity change, negative = cytotoxicity, actives largely listed as cytotoxic; 55,000 compounds, 0.62% hits; AID 903;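 also: 0% = DMSO only and -100% = full killing by 100 µM tamoxifen; nearly all actives have a fitted effect of over 55% in size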
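ATP-content luminescence in p53-null H1299-neo cells after 24 h compound exposure (up to 46 uM) at 32C permissive temperature; 0% and 100% killing set by DMSO and 100 uM tamoxifen; Hill-equation AC50.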
S16 F2sN tox = toxic to S16 Pmp22-F2sN Schwann cells; Potency, µM (series often up to 57.5 µM), inactives show at the highest dose activity change, negative = cytotoxicity, actives largely listed as cytotoxic; 43,000 compounds, 0.48% hits; AID 1508642; S16 Pmp22-F2sN Schwann cells viability, CellTiter-Glo, 24 h; also: nearly all actives have a fitted effect of over 65% in size
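Luminescence from CellTiter-Glo, read by CCD camera after a 15 min room-temperature incubation, served as the viability signal. Reporter Schwann cells (S16 Pmp22-F2sN) had been treated with pin-transferred compounds for 24 h at 37C.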
PMP22 txn = modulates PMP22 transcription in S16 Schwann cells. S16 Pmp22-F2sN Schwann cells (luciferase reporters placed in the Pmp22 gene), FLuc/NLuc coincidence luminescence, 24 h. Potency, µM (top dose mostly 57.5 µM), without a hit: top-dose activity change, negative = inhibition, hits mostly inhibitors. 43,000 compounds, 2% hits. AID 1508649; active = clear falling dose curves in both reporters; inconclusive = both reporters move, but less clearly or upward; inactive = either reporter flat; the % is the NLuc reporter signal
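Rat S16 Pmp22-F2sN cells, 500-1,000/well in phenol red-free DMEM + 10% FBS, compound-treated 24 h (37C, 5% CO2). Luminescence: FLuc read, Stop&Glo added, NLuc read.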
pS6 MEF inh = inhibitors of mTORC1 signaling in Tsc2-/- p53-/- MEF cells; AID 493208; 44,000 compounds, 0.78% hits; Tsc2-/- p53-/- MEF, phospho-rpS6 immunofluorescence/PI, 24 h; Potency, µM (highest dose often 38.3 µM), for the others: at the top dose activity change, negative = inhibition, hits mostly inhibitors;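 also: plate controls were DMSO for no effect and rapamycin for full effect; nearly all actives have a fitted effect of over 50% in size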
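Compounds act on Tsc2-/-, p53-/- fibroblasts carrying an empty vector for 24 h before fixation and dual staining for phospho-S6 and DNA (propidium iodide). Values are percentages of cells above a rapamycin-defined pS6/PI threshold.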
p53null 39C tox = p53 null cell cytotoxicity, nonpermissive temperature; 55,000 compounds, 0.97% hits; AID 904; H1299 p53-null (neo) cells, 39C, ATPlite viability, 24 h; Potency, µM (highest dose often 46.1 µM), without a hit: at the top dose activity, negative = cell killing, actives largely listed as cytotoxic;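 also: 0% = DMSO only and -100% = full killing by 100 µM tamoxifen; nearly all actives have a fitted effect of over 50% in size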
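Luminescent ATP signal reported cell survival after H1299 lines (neo, p53 null; or p53 A138V) received up to 46 uM compound and 24 hr incubation at 39C.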
OvCa metastasis = inhibitors of ovarian cancer cell adhesion and invasion in omental model | SKOV3ip1-GFP adhesion/invasion on 3D omental model, fluorescence | Potency, µM (top dose mostly 45.8 µM), without a hit: at the highest dose activity change, negative = inhibition, hits mostly inhibitors | 46,000 compounds, 0.1% hits | AID 1963576;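 also: plate controls were DMSO wells for no effect and tomatine positive control wells for full effect; nearly all actives have a fitted effect of over 65% in size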
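A 3D layer of primary human omental fibroblasts, mesothelial cells, fibronectin and collagen I, grown 48 hr, received SKOV3ip1-GFP cells in serum-free medium plus compounds at 0.36-46 umol/L. After 2 hr RT and 16 hr 37 C, fixed adherent GFP cells were counted; normalized to DMSO and tomatine.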
An asterisk follows results filed as active; i = inactive; ? = inconclusive; / = no result shown. Sampled rows, rich in hits. Any-hit rate of the full collection: about 3.1%. Unless noted, calls follow the shape of the dose curve; as a rule, active = well fitted curve in the direction sought with a large enough effect; inconclusive = small, poorly fitted or top-dose-only effect, or another doubt; inactive = no such curve, though single readings can be large; an effect the other way counts as inactive or inconclusive. Unless noted, % is scaled to controls: 0 for no effect and ±100 for the full control effect; potency is read from the fitted curve at half-maximal effect.

SMILES	p53null 32C kill	S16 F2sN tox	PMP22 txn	pS6 MEF inh	p53null 39C tox	OvCa metastasis
COc1ccccc1Nc1nn2c(=O)c3ccc(C(=O)N4CCC(C)CC4)cc3nc2s1	-8%	5%	?	-1%	24%	-8%
Cc1[nH]c(C=C2C(=O)Nc3ccccc32)c(C)c1CCC(=O)O	/	/	/	/	/	-24%
CC(C)c1ccc(Nc2c(-c3ccccn3)nc3ccccn23)cc1	59%	8.9µM*	14µM*	-19%	?	?
COc1ccc(N(CC(=O)N2CCN(c3cccc(Cl)c3)CC2)S(=O)(=O)c2c(C)noc2C)cc1	2%	-27%	-25%	-12%	10µM*	32%
Cc1nc2cccnc2n1-c1cccc(C(=O)N2CCN(c3ccc(Cl)cc3)CC2)c1	-1%	?	16µM*	-15%	-3%	-10%
Cc1cccc2nc(-c3ccccn3)c(Nc3ccc(F)cc3)n12	22%	?	13µM*	-16%	?	?
COc1cc(C(=O)Nc2nc3c(s2)Cc2c(Br)ccc(OC)c2-3)cc(OC)c1OC	-23%	25µM*	?	0%	-26%	0%
Cc1ccc(CN2C(=O)c3ccccc3Sc3ccc(C(=O)NCCCN4CCOCC4)cc32)cc1	-12%	-28%	?	12µM*	?	i
Cc1ccc(OCCCn2c(CCNC(=O)C3CCCCC3)nc3ccccc32)c(C)c1	-7%	?	-5%	-1%	-3%	3%
Cc1cccc(Nc2nc(Nc3cccc(C)c3)nc(N3CCOCC3)n2)c1	-6%	-23%	?	1.2µM*	2%	-15%
CC1CCCCN1CCNC(=O)c1ccc(Cn2c(SCc3ccccc3)nc3cccnc32)cc1 (configuration not stated)	13µM*	-21%	-46%	-11%	16µM*	i
O=C(/C=C/Nc1ccc(F)cc1F)c1cccs1	10µM*	/	/	/	/	/
Cc1cc(Nc2nc(N[C@@H](C)c3ccc(F)cc3)c(C#N)cc2F)n[nH]1	/	/	/	/	/	6%
CCOc1ccc(NC(=O)Cn2c(=O)cc(C)c3c(C)nn(C)c32)cc1	-5%	?	-14%	?	3%	-5%
COc1ccc2nc(NC(=O)c3nc(S(=O)(=O)Cc4ccccc4)ncc3Cl)sc2c1	-26%	5.6µM*	3µM*	9.3µM*	?	?
CCCCCCn1c(/C=C/c2ccccc2)nc2ccccc21	-22%	-20%	-50%	8%	13µM*	0%
O=C(Oc1ccc(Cl)cc1)c1cc(-c2ccc3c(c2)OCCO3)on1	-19%	12%	-1%	-5%	-32%	i
C[C@]12CC[C@@H]3c4ccc(O)cc4CC[C@H]3[C@H]1C[C@@H](O)[C@H]2O	/	/	/	/	/	4%
COc1ccccc1Nc1nn2c(=O)c3ccc(C(=O)NCc4cccs4)cc3nc2s1	10µM*	7.9µM*	10µM*	-5%	?	i
COc1ccc(C(=O)Nc2nc3c(s2)Cc2c(Br)ccc(OC)c2-3)cc1OC	-5%	?	?	-2%	-15%	1%
O=C(NCCCN1CCN(c2cccc(Cl)c2)CC1)c1cnn(-c2ccc(F)cc2)c1-n1cccc1	13%	-18%	?	?	22µM*	i
COc1ccc(-c2nc(SCC(=O)Nc3cccc(C(C)=O)c3)n[nH]2)cc1	?	-4%	9%	-5%	25µM*	12%
Cc1c(NS(C)(=O)=O)cccc1-c1nc2ccccc2s1	?	-23%	?	-6%	?	-8%
CCOc1ccc(CCNC(=O)c2cc3cc4cc(OC)ccc4nc3s2)cc1OCC	-19%	-3%	?	-29%	-5%	i
CC1=Nc2cc(C(=O)NC3CCC(C)CC3)ccc2Sc2c(C)ccc(C)c21 (configuration not stated)	27%	4%	-116%	-11%	?	8%
SMILES	p53null 32C kill	S16 F2sN tox	PMP22 txn	pS6 MEF inh	p53null 39C tox	OvCa metastasis
Cn1nnnc1SCCCNCc1ccccc1OCc1ccc(Cl)cc1	-1%	-23%	?	13µM*	-16%	i
COc1ccc(/C=C/C(=O)Nc2ccc3nc4c(c(Nc5ccccc5OC)c3c2)CCCC4)cc1	-9%	?	?	2.3µM*	?	1.3µM*
COc1ccccc1NC(=O)C1=C(C)Nc2nc(SCc3cc(C)ccc3C)nn2C1c1ccccc1 (configuration not stated)	-8%	10µM*	17µM*	-3%	8%	8%
COc1ccc(-c2cc(C(=O)Oc3ccc(Br)cc3)c3ccccc3n2)cc1	?	2%	-14%	4%	13µM*	5%
C[N+]1(C)[C@@H]2CC(OC(=O)[C@H](CO)c3ccccc3)C[C@H]1[C@H]1O[C@@H]12 (some centres not stated)	/	/	/	/	/	10%
CCSc1ncc(Cl)c(C(=O)Nc2ccccc2)n1	-15%	/	/	/	/	/
COc1cc2nccc(Oc3ccc(NC(=O)NC4CC4)c(Cl)c3)c2cc1C(N)=O	/	/	/	/	/	-1%
Nc1ccc2oc(-c3ccc4nc[nH]c4c3)nc2c1	7.9µM*	/	/	/	13µM*	/
Nc1ccc2oc(-c3ccccn3)nc2c1	11µM*	/	/	/	-21%	/
C=C(C)[C@@H]1CC[C@]2(C)CC[C@]3(C)[C@H](CC[C@@H]4[C@@]5(C)CC[C@H](O)C(C)(C)[C@H]5CC[C@]43C)[C@@H]12	/	/	/	/	/	-3%
O=C1NC(O)CCN1[C@@H]1O[C@H](CO)[C@H](O)[C@H]1O (some centres not stated)	/	/	/	/	/	-15%
Cc1c(-c2cccc3c(CCCOc4cccc5ccccc45)c(C(=O)O)n(Cc4cccnc4)c23)c(COc2ccc(N3CCN([S+](=O)([O-])N(C)C)CC3)cc2)nn1C	/	/	/	/	/	0%
CCc1ccc(C(=O)Nc2cc(CN3CCN(C)CC3)cc(C(F)(F)F)c2)cc1C#Cc1cnc2ccnn2c1	/	/	/	/	/	2%
O=C1CSC(=O)N1C(CCc1ccncc1)COc1ccc(-c2cccc([N+](=O)[O-])c2)cc1 (configuration not stated)	/	/	/	/	/	-1%
